LmPK inh – qHTS Assay for Inhibitors of Leishmania Mexicana Pyruvate Kinase (LmPK). Q27686. purified LmPK, Kinase-Glo ATP luminescence, 1 h. Potency, µM (titrated, usually from 57.5 µM), for the others: at the highest dose activity change, negative = inhibition, most hits filed as inhibitors. 290,000 compounds, 0.37% hits; note: potency is the fitted concentration of half-maximal effect; % is set by controls: 0 for no effect and ±100 for the full control effect
Target sequence (Q27686 whole entry, looked up): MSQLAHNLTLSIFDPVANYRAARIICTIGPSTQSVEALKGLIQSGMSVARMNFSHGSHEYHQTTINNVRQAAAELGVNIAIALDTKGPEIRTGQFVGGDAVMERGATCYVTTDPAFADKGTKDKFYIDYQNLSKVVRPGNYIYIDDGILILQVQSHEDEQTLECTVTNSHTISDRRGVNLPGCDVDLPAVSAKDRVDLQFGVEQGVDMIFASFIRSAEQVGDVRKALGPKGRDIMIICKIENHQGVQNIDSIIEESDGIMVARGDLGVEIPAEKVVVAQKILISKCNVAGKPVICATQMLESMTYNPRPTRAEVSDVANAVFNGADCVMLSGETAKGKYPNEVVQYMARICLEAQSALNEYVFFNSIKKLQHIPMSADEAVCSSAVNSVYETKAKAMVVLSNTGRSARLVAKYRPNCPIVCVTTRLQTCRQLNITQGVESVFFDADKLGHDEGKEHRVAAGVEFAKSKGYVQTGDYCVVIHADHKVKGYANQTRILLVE
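Kinase-Glo luminescence read after 1 h RT reaction of 0.1 nM LmPK with 0.5 mM PEP and 0.1 mM ADP. Activity scaled between uninhibited and enzyme-free controls.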
Cycloheximide cs – Cycloheximide Counterscreen for Small Molecule Inhibitors of Shiga Toxin; cell reporter, cycloheximide protein synthesis inhibition counterscreen; max response, %; 300,000 compounds, 12% hits; in the data active = max response mostly above about 13%, no sharp cut-off; inactive = mostly below about 14%; note: read at 38.3 µM for the half of the compounds with a filed dose; 0% is about no effect
Sm TGR block – qHTS Assay for the Inhibitors of Schistosoma Mansoni Peroxiredoxins | purified TGR, DTNB reduction, TNB absorbance 405 nm | 360,000 compounds, 3% hits | Potency, µM (doses to about 114 µM), for inactives: at the highest dose activity change, negative = inhibition, most hits filed as inhibitors; note: potency is the fitted concentration of half-maximal effect; % is set by controls: 0 for no effect and ±100 for the full control effect; nearly all actives have a fitted effect of over 60% in size
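First, TGR (20 nM dispensed) and NADPH were mixed with compound. Second, a 15 min room-temperature incubation followed. Third, further NADPH and then DTNB were added to start the reaction. Finally, TNB absorbance was monitored kinetically.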
Shiga inhibitor – A qHTS for Small Molecule Inhibitors of Shiga Toxin | Vero cells, Shiga toxin protein synthesis inhibition reporter | inhibition, % at 38.7 µM | 290,000 compounds, 9.2% hits | AID 2315, 2010; in the data active = inhibition mostly above about 28%, no sharp cut-off; inactive = mostly below about 43%; note: 0% is about no effect
Tb PYK inh – qHTS of Trypanosoma Brucei Inhibitors | AID 624173, 2012 | TbPYK enzyme, Kinase-Glo Plus ATP luminescence, 45 min | 410,000 compounds, 0.12% hits | pyruvate kinase (Trypanosoma brucei), Q57TT1 | Potency, µM (series often up to 76.8 µM), inactives show top-dose activity, negative = inhibition, actives largely listed as inhibitors; note: potency is the fitted concentration of half-maximal effect; % is set by controls: 0 for no effect and ±100 for the full control effect; nearly all actives have a fitted effect of over 50% in size
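T. brucei PYK with substrate was exposed to pin-transferred compounds across a concentration series, then started with 130 uM ADP (final). After 45 min at room temperature, Kinase-Glo Plus luminescence was read, normalized and curve-fitted.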
Giardia FBPA inh – qHTS Assay for Inhibitors of Fructose-1,6-bisphosphate Aldolase from Giardia Lamblia; A8B2U2; purified Giardia FBPA; Potency, µM (top dose mostly 59.6 µM), for the others: top-dose activity, negative = inhibition, most hits filed as inhibitors; 290,000 compounds, 0.71% hits; AID 2451, 2010; note: potency is the fitted concentration of half-maximal effect; % is set by controls: 0 for no effect and ±100 for the full control effect; nearly all actives have a fitted effect of over 55% in size
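Giardia FBPA (40 nM reagent) was preincubated 10 min at RT with compound (up to 57.5 uM final), then substrate plus GAPDH/TPI/NAD/arsenate coupling system with diaphorase/resazurin was added; resorufin fluorescence (525/598 nm) was read after 20 min.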
Active calls of the source: *; [ ] = another dose, or the depositor's remark. This excerpt belongs to a sample that is enriched for hits. Unless noted, calls come from the whole dose curve; as a rule, active = well fitted curve in the direction sought with a large enough effect; inconclusive = small, poorly fitted or top-dose-only effect, or another doubt; inactive = no such curve, though single readings can be large; an effect the other way counts as inactive or inconclusive.

How did CCc1nn2c(=O)cc(COC(=O)c3ccccc3NC(=O)COc3ccccc3C)nc2s1 do in these assays?
Sm TGR block: 1%; Tb PYK inh: -4%

Results for CC(=O)c1c(C)[nH]c(C(=O)NCC2CCCCC2)c1C ?
LmPK inh: 1%; Cycloheximide cs: 11; Sm TGR block: 5%; Shiga inhibitor: 63*; Tb PYK inh: 32%; Giardia FBPA inh: 12%

What do the screens show for `CC(C)c1ccc(NC(=O)N2CCc3ccccc3C2)cc1`?
LmPK inh: -4%; Cycloheximide cs: 42*; Sm TGR block: 6%; Shiga inhibitor: 96*; Tb PYK inh: 4%; Giardia FBPA inh: -25%

How did O=C(Nc1ccc(F)cc1F)c1cc(-c2ccco2)on1 do in these assays?
LmPK inh: -6%; Cycloheximide cs: 31*; Sm TGR block: -7%; Shiga inhibitor: 93*; Tb PYK inh: -8%; Giardia FBPA inh: 5%

Results for Cc1ccc(NC(=O)CN2CCN(C(=O)c3ccco3)CC2)cc1S(=O)(=O)N(C)C ?
Tb PYK inh: 35%

How did O=C(Nc1nnc(C2CC2)s1)c1n[nH]c(=O)c2ccccc12 do in these assays?
LmPK inh: 0%; Cycloheximide cs: -2; Sm TGR block: 0%; Shiga inhibitor: -10; Tb PYK inh: 1%; Giardia FBPA inh: -19%

What do the screens show for `CCCOc1ccc(N)cc1N`?
LmPK inh: -3%; Cycloheximide cs: -3; Sm TGR block: 1.8µM*; Shiga inhibitor: 18; Tb PYK inh: -30%; Giardia FBPA inh: 0.4µM*

How did c1ccc(OCCSc2nnnn2-c2ccccc2)cc1 do in these assays?
LmPK inh: 10%; Cycloheximide cs: 60*; Sm TGR block: -4%[11.4 µM]; Shiga inhibitor: 55*; Tb PYK inh: -10%; Giardia FBPA inh: -4%

How did Brc1ccc(-c2noc(COc3ccc4ccccc4c3)n2)o1 do in these assays?
LmPK inh: 15%; Cycloheximide cs: 9; Sm TGR block: -30%; Shiga inhibitor: 10; Tb PYK inh: 3%; Giardia FBPA inh: -13%

Results for Cc1ccc(C(=O)Nc2onc(C)c2C#N)cc1 ?
LmPK inh: -1%; Cycloheximide cs: 12*; Sm TGR block: -20%; Shiga inhibitor: 11; Tb PYK inh: 0%; Giardia FBPA inh: 1%

How did COc1ccc(C(=O)Nc2ccc3c(c2)OCCO3)c(OC)c1 do in these assays?
Tb PYK inh: -12%

Results for COc1ccc(F)cc1S(=O)(=O)NCC(c1ccco1)S(=O)(=O)c1cccs1 (configuration not stated) ?
Sm TGR block: 0.1µM*; Tb PYK inh: -5%

What do the screens show for `Cc1cccc(OCc2nc(-c3nonc3N)no2)c1C`?
LmPK inh: 4%; Cycloheximide cs: 56*; Sm TGR block: 13%; Shiga inhibitor: 53*; Tb PYK inh: 7%; Giardia FBPA inh: -2%

How did COc1ccc(NC(=O)c2ccc3ccccc3n2)cc1S(=O)(=O)N1CCCCC1 do in these assays?
LmPK inh: 3%; Cycloheximide cs: 38*; Sm TGR block: inconclusive; Shiga inhibitor: 44; Tb PYK inh: -3%; Giardia FBPA inh: -7%

How did O=C(O)CCS(=O)(=O)c1cccc2cccnc12 do in these assays?
LmPK inh: 0%; Cycloheximide cs: 1; Sm TGR block: 6%; Shiga inhibitor: -3; Tb PYK inh: -9%; Giardia FBPA inh: 3%

How did O=[N+]([O-])c1ccc2nc(-c3ccccc3)n(OCc3ccc(Cl)cc3)c2c1 do in these assays?
LmPK inh: 12%; Cycloheximide cs: 18*; Sm TGR block: 0%; Shiga inhibitor: 18; Tb PYK inh: -4%; Giardia FBPA inh: -3%

How did C=CCN(CC=C)c1nc2ccccc2nc1C(C#N)C(=O)OC(C)C (configuration not stated) do in these assays?
LmPK inh: 1%; Cycloheximide cs: -2; Sm TGR block: 28µM*; Shiga inhibitor: 12; Tb PYK inh: -5%; Giardia FBPA inh: -21%

What do the screens show for `O=C(CCn1c(=O)oc2ccccc21)Nc1ccccc1`?
LmPK inh: 3%; Cycloheximide cs: -7; Sm TGR block: 0%; Shiga inhibitor: 13; Tb PYK inh: -18%; Giardia FBPA inh: 6%

What do the screens show for `O=C(NCC1CCCO1)c1ccc(C(=O)NCC2CCCO2)cc1` (configuration not stated)?
LmPK inh: -3%; Cycloheximide cs: -2; Sm TGR block: -2%; Shiga inhibitor: -1; Tb PYK inh: -10%; Giardia FBPA inh: 7%

Results for CCOc1ccc(S(=O)(=O)N2CCC(C(=O)NCCN3CCOCC3)CC2)cc1C ?
LmPK inh: 5%; Cycloheximide cs: -9; Sm TGR block: 1%; Shiga inhibitor: 2; Tb PYK inh: 2%; Giardia FBPA inh: -6%

What do the screens show for `CC(Sc1nnc(-c2ccc(OC(F)F)cc2)n1N)C(=O)NCC1CCCO1` (configuration not stated)?
Sm TGR block: 4%; Tb PYK inh: 1%

How did CCS(=O)(=O)N1CCc2cc(C(=O)NCc3ccccc3OC)ccc21 do in these assays?
Sm TGR block: -12%; Tb PYK inh: -2%

How did Cc1cc(C)cc(NC(=O)Cn2ncn3c(cc4ccccc43)c2=O)c1 do in these assays?
LmPK inh: 6%; Cycloheximide cs: -3; Sm TGR block: 6%; Shiga inhibitor: -14; Tb PYK inh: 1%; Giardia FBPA inh: 4%

What do the screens show for `CCc1nnc(SCC(=O)Nc2ccc(Cl)cc2F)c2cc3occc3n12`?
Sm TGR block: 8%; Tb PYK inh: -5%

Screening data from PubChem.
